Measured values taken from PubChem BioAssay (EPA / NIEHS).
Where “and” joins values, the source holds several entries; their conditions need not be identical. Equal values may be shown once. Records with an inconclusive call do not appear. Calls of active or inactive are those of the source. Rule for the calls, unless noted: active = hit-call score of the fitted dose curve at least 0.9, where 1 is the maximum; inconclusive = response in the unintended direction; inactive = score below 0.9.

Experiments:
[1] = target: Cellular tumor antigen p53 (Homo sapiens) (UniProt P04637); test: TOX21_p53_BLA_p2_ratio: Tox21 HCT-116 p53 Agonism Beta-lactamase Assay, Ratio, Phase 2 (AID 2283592)
Procedure, shortened: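 An inducible beta-lactamase reporter in HCT116 cells signals p53 pathway activation. After 16 h chemical exposure at 37C, cells load CCF4-AM substrate for 2 h at room temperature; activity is the cleaved/uncleaved emission ratio relative to DMSO.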

[2] = TOX21_p53_BLA_p3_viability: Viability Assessment in the Tox21 HCT-116 p53 Agonism Beta-lactamase Assay, Phase 3 (AID 2283593);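 note: cells exposed to compound for 16 h before reading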
Procedure, shortened: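 HCT-116 cells (4000/well) rested 5 h at 37C, then got DMSO compounds by pin tool (217-fold dilution) for 16 h at 37C, 5% CO2. After the bla read, CellTiter-Glo was added and luminescence read at 30 min, room temperature.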

[3] = target: Cellular tumor antigen p53 (Homo sapiens) (UniProt P04637); test: TOX21_p53_BLA_p3_ratio: Tox21 HCT-116 p53 Agonism Beta-lactamase Assay, Ratio, Phase 3 (AID 2283596)
Procedure, shortened: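 HCT116 p53-bla cells (4000/well) given compound in DMSO (217-fold dilution) after 5 h, incubated 16 h at 37C. CCF4-AM substrate 2 h at room temperature; 460/530 nm emission ratio, gain fitted against DMSO.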

[4] = TOX21_p53_BLA_p4_viability: Viability Assessment in the Tox21 HCT-116 p53 Agonism Beta-lactamase Assay, Phase 4 (AID 2283597);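 note: hits lower the luminescence signal meaning cytotoxicity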
Procedure, shortened: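 Compound exposure of HCT116 cells lasts 16 h at 37C, 5% CO2, with DMSO stocks diluted 217-fold. Cellular ATP is then quantified by CellTiter-Glo luminescence after 30 min at room temperature.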

[5] = target: Cellular tumor antigen p53 (Homo sapiens) (UniProt P04637); test: TOX21_p53_BLA_p5_ratio: Tox21 HCT-116 p53 Agonism Beta-lactamase Assay, Ratio, Phase 5 (AID 2283599)
Procedure, shortened: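 HCT-116 cells carrying a p53-inducible beta-lactamase reporter were seeded at 4000 cells/well and dosed after 5 h with compound in DMSO (217-fold dilution). After 16 h at 37C, CCF4-AM substrate was added for 2 h, and the 460/530 nm emission ratio was scored as gain-of-signal versus DMSO.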

[6] = TOX21_p53_BLA_p5_viability: Viability Assessment in the Tox21 HCT-116 p53 Agonism Beta-lactamase Assay, Phase 5 (AID 2283600)
Procedure, shortened: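 Counter-readout for cytotoxicity: ATP-dependent luminescence from CellTiter-Glo, read in the beta-lactamase wells after 30 min at RT, following a 16 h compound exposure at 37C.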

[7] = target: Cellular tumor antigen p53 (Homo sapiens) (UniProt P04637); test: TOX21_p53_BLA_p4_ratio: Tox21 HCT-116 p53 Agonism Beta-lactamase Assay, Ratio, Phase 4 (AID 2283601)
Procedure, shortened: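 HCT116 cells carrying an inducible beta-lactamase reporter were plated at 4000 cells/well, rested 5 h, then exposed to compounds in DMSO (217-fold dilution) for 16 h at 37C. CCF4-AM substrate was loaded 2 h at room temperature; 460/530 nm emission ratio scored gain-of-signal versus DMSO.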

[8] = CCTE_Padilla_ZF_144hpf_TERATOSCORE: (Legacy) CCTE's 144 Hour Post-fertilization zebrafish Assay Teratoscore, Padilla Lab (AID 2283679; active = hit-call score of the fitted dose curve at least 0.9, where 1 is the maximum; inactive = score below 0.9;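 note: zebrafish embryos with chorions exposed by immersion from 6-8 hpf to 5 dpf with daily renewal; teratogenicity score from eye scoring of death hatching and malformations at 144 hpf; higher score means more developmental defects relative to DMSO baseline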)
Procedure, shortened: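 Larvae scored by eye at 144 hpf for death, hatching and malformations after a day in clean Hanks'. Before that, daily-renewed exposure at 80 uM (0.4% DMSO, 26C) from roughly 6-8 hpf through 5 dpf, 4 embryos per chemical.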

[9] = tested on: Thyroperoxidase (TPO), gene 54314; test: CCTE_Simmons_AUR_rTPO: CCTE's Amplex UltraRed Assay for Thyroperoxidase (TPO) Inhibition, Simmons Lab (AID 2283662);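 note: potency for loss of signal meaning inhibition of peroxidase activity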
Procedure, shortened: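 Cell-free peroxidase activity assay using rat thyroid gland microsomes with excess H2O2 (300 uM) and 25 uM Amplex UltraRed. Compounds tested from 5 nM to 87.5 uM; fluorescence measured after 30 min at 37C, analysed relative to DMSO baseline.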

[10] = CCTE_Simmons_CellTiterGLO_HEK293T: Viability Assessment in CCTE's Assays for Thyroperoxidase (TPO) Inhibition, Simmons Lab (AID 2283665);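 for AC50: cells exposed to compound for 24 h before readout; actives reduce ATP signal below DMSO vehicle meaning cytotoxicity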
Procedure, shortened: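 HEK293T cells in DMEM with 1% FBS, dosed 24 h at 37C with 8 concentrations, 5 nM–87.5 uM final, 0.5% DMSO. ATP measured by CellTiter Glo luminescence; loss of signal vs DMSO, three biological replicates.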

Measured: AC50

Cellular tumor antigen p53 (Homo sapiens), sequence (P04637 whole entry, looked up): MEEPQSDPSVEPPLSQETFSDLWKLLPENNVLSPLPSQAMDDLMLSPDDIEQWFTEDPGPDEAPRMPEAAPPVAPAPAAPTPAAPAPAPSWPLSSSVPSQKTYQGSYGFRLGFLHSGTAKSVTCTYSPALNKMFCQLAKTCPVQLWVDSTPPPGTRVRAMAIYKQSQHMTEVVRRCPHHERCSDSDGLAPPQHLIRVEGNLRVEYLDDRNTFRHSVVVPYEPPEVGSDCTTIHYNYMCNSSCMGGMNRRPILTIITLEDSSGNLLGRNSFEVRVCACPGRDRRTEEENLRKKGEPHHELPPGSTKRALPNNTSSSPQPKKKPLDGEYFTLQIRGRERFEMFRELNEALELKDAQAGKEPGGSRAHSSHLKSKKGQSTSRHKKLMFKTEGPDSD

COCc1c(C(C)C)nc(C(C)C)c(/C=C/[C@@H](O)C[C@@H](O)CC(=O)O)c1-c1ccc(F)cc1
active: [8] 78.1 nM and 159 nM
not listed: [9] | [10]
inactive: all other assays above

Cc1cccc(N(C)C(=S)Oc2ccc3ccccc3c2)c1
not listed: [8] | [9] | [10]
inactive: all other assays above

[Cl][Bi]([Cl])([c]1ccccc1)([c]1ccccc1)[c]1ccccc1
active: [1] 18.4 µM | [2] 71.4 µM | [3] 76.2 µM | [4] 11.2 µM | [5] 67.7 µM | [6] 58.1 µM | [7] 14.1 µM

CC(=O)Nc1nnc(S(N)(=O)=O)s1
inactive: [1] | [2] | [3] | [4] | [6] | [7]

CC=C1CC2C=CC1C2 (stereo unspecified)
not listed: [8] | [9] | [10]
inactive: all other assays above

CC(C)c1ccc2c(C(C)C)cc(C(C)C)c(S(=O)(=O)O)c2c1
active: [4] 89.7 µM
inactive: [1] | [2] | [3] | [6]

O=C1CCCCCN1SSN1CCCCCC1=O
active: [1] 86.6 µM
inactive: [2] | [3] | [4] | [6] | [7]

CC(C)=CCC[C@H](C)CCO
inactive: [1] | [2] | [3] | [4] | [6]

CCCCOCCOC(=O)COc1nc(Cl)c(Cl)cc1Cl
inactive: [1] | [2] | [3] | [4] | [6]

O=C(Nc1ccccc1)c1ccccc1O
active: [1] 57 µM
not listed: [8] | [9] | [10]
inactive: all other assays above

O=C(Nc1cccc(C(F)(F)F)c1)c1cc(Br)cc(Br)c1O
active: [1] 181 nM and 1.14 µM | [2] 429 nM and 1.04 µM | [3] 306 nM and 746 nM | [4] 1.82 µM and 1.7 µM | [7] 3.52 µM and 8.65 µM
inactive: [6]

C1CN(SSN2CCOCC2)CCO1
active: [9] 4.25 µM | [10] 88.9 µM
not listed: [8]
inactive: all other assays above

C/C=C\C/C=C/CCCCCCCCOC(C)=O
not listed: [8] | [9] | [10]
inactive: all other assays above

O=C(O)CC(C(=O)O)C(CC(=O)O)C(=O)O (stereo unspecified)
inactive: [1] | [2] | [3] | [4] | [6] | [7]

CC(=O)NS(=O)(=O)c1ccc(N)cc1
not listed: [8] | [9] | [10]
inactive: all other assays above

CC(C)(c1cc(Br)c(OCCO)c(Br)c1)c1cc(Br)c(OCCO)c(Br)c1
active: [1] 10.8 µM | [2] 55 µM | [3] 19.9 µM | [4] 53.1 µM | [5] 40.1 µM | [6] 60.1 µM | [7] 50.1 µM

CC(C)(Oc1ccc(C2CC2(Cl)Cl)cc1)C(=O)O (stereo unspecified)
not listed: [8] | [9] | [10]
inactive: all other assays above

Cc1cc(=O)n(-c2ccccc2)n1C
not listed: [8] | [9] | [10]
inactive: all other assays above

O=C1c2cccc(O)c2C(=O)c2c(O)cc(CO)cc21
inactive: [2] | [3] | [4] | [6] | [7]
active: [1] 31.7 µM

CN(C)c1ccc(C(=N)c2ccc(N(C)C)cc2)cc1
inactive: [2] | [4] | [6] | [10]
active: [1] 896 nM and 2.2 µM | [3] 13.2 µM and 6.84 µM | [5] 2.63 µM and 2.56 µM | [7] 936 nM and 1.49 µM | [9] 31.6 µM

C=C[C@](C)(O)CC[C@@H]1[C@@]2(C)CCCC(C)(C)[C@@H]2CC[C@@]1(C)O
inactive: [7]
active: [1] 86 µM | [2] 64.6 µM | [3] 85.2 µM | [4] 15.8 µM | [5] 87.1 µM | [6] 67.5 µM

C=CC(=O)NC(C)(C)CS(=O)(=O)O
not listed: [8] | [9] | [10]
inactive: all other assays above

CN1C(=O)N(C)C(O)C1O (stereo unspecified)
not listed: [8] | [9] | [10]
inactive: all other assays above

Nc1ccc(Cl)cc1Cl
inactive: [1] | [2] | [3] | [4] | [5] | [7]

C=CC(C)(C)C
inactive: [1] | [2] | [3] | [5] | [6] | [7]

COc1cc(C)ccc1C(C)C
inactive: [1] | [2] | [3] | [5] | [6] | [7]

O=CN1CCCCC1
inactive: [1] | [2] | [3] | [6] | [7]

COC(=O)c1ccc2cc(C(=O)OC)ccc2c1
inactive: [1] | [2] | [4] | [5] | [6]

CCCCCCCCCCOS(=O)(=O)O
inactive: [1] | [2] | [4]
